This note sets out measurements from PubChem BioAssay (NCATS).

Assay [1] deals with Lysosomal acid glucosylceramidase (Homo sapiens) (UniProt P04062). Nature of the assay: Glucocerebrosidase-p2 (AID 348; in the data active means potency below about 10 µM; further: potency means the concentration at half of the fitted maximal effect). Particulars: purified GBA, blue fluorogenic substrate, 40 min. In short, it runs like this:
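Compounds titrated from 0.6 nM upwards against 0.2 nM enzyme in pH 5.9 citric acid/KH2PO4, taurocholate, tween-20; blue fluorogenic substrate 80 uM, 40 min room temperature, stopped and read Ex 365/Em 440 for AC50.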

A short description of assay [2]: AP1 Signaling Pathway (AID 357; active means well fitted curve in either direction with a large enough effect, not every such curve was filed as active; further: on the % scale 0 is the no-effect control and ±100 the full control effect). Particulars: ME-180 AP-1-bla reporter, EGF-induced, beta-lactamase ratio, 5 h; at 7.69 µM (top of the series) unless noted. In short, it runs like this: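 Beta-lactamase reporter under AP-1 response element, ME-180 background. Stimulus: EC50 EGF. Compound exposure 5 h, 37 °C. Detection: CCF4, 2.5 h RT, 460/530 nm. Values: AC50 from titration.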

Assay [3] has as its target Cytochrome P450 1A2 (Homo sapiens) (UniProt P05177). Nature of the assay: p450-cyp1a2 (AID 410; calls by dose curve; further: potency means the concentration at half of the fitted maximal effect;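 on activity change, negative = inhibition: -100% = full effect of reference inhibitor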). Particulars: recombinant CYP1A2, luciferin-ME demethylation, luminescence; series mostly up to 57 µM. In short, it runs like this:
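Human CYP1A2 (20nM) demethylated Luciferin-ME at its Km (100uM) in 100mM KPO4. After 10 min compound preincubation, NADPH regeneration ran the reaction 60 min at room temperature. Luciferin was read by luminescence, normalized to 57 uM furafylline.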

Assay [4] in a line: NFAT Signaling Pathway (AID 444; active means well fitted curve in either direction with a large enough effect, not every such curve was filed as active;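 further: carbachol stimulus at about its EC50 of 1 µM final; on the % scale 0 is the no-effect control and ±100 the full control effect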). Particulars: Jurkat NFAT-bla M1, carbachol, beta-lactamase ratio, 5 h; at 7.69 µM (top of the series) unless noted. In short, it runs like this:
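Jurkat cells carrying an NFAT-driven β-lactamase reporter and co-transfected muscarinic M1 receptor were treated with compound plus carbachol (1 uM final, an EC50 level) for 5 h at 37 °C. CCF4 loading followed for 1 h at RT; 460/530 nm ratio gave %activity.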

A short description of assay [5]: Stat Signaling Pathway (AID 446; active means well fitted curve in either direction with a large enough effect, not every such curve was filed as active;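 further: ME-180 cervical cancer cells given 40 pM IL-6 alongside compound; SIE-controlled beta-lactamase reporter measured as 460/530 nm FRET emission ratio; on the % scale 0 is the no-effect control and ±100 the full control effect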). Particulars: ME-180 SIE beta-lactamase reporter, IL-6 stimulated, 5 h; at 7.69 µM (top of the series) unless noted. In short, it runs like this: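 ME-180 SIE-bla cells; overnight plating; cpd + IL-6 40 pM, 5 h, 37 C; LiveBLAzer 2.5 h RT; 460/530 nm emission ratio. Normalized to 300 pM IL-6 and 125 nM JAK inhibitor controls.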
Assay [6] deals with Glucocorticoid receptor (Homo sapiens) (UniProt P04150). The assay is described as follows: GR-GFP Redistribution (AID 450;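 active means compounds whose dose series gives a full or clear partial fitted curve of increased nuclear translocation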; further: potency means the concentration at half of the fitted maximal effect). Particulars: U2OS GR-GFP nuclear translocation, laser cytometry, 2 h.
For assay [7] the target is unchanged. Nature of the assay: GR-EFC Redistribution (AID 451; calls by dose curve; further: potency means the concentration at half of the fitted maximal effect). Particulars: CHO-K1 GR-EFC translocation, beta-gal luminescence, 2 h. In short, it runs like this:
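CHO-K1 cells stably expressing nuclear-localized β-gal enzyme acceptor and GR fused C-terminally to the enzyme donor fragment; ligand-driven nuclear translocation restores β-gal by complementation. Compounds titrated up to 46 uM final, 2 h at 37 °C; luminescence read.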

Assay [8] concerns the target Mitogen-activated protein kinase 10 (Mus musculus) (UniProt Q61831). The assay is described as follows: JNK3 AlphaScreen Assay (AID 530; active means well fitted curve in either direction with a large enough effect, not every such curve was filed as active;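 further: kinase came from lysate of stimulated human HepG2 cells; on the % scale 0 is the no-effect control and ±100 the full control effect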). Particulars: JNK3 lysate, c-Jun phosphorylation; series mostly up to 57.1 µM. In short, it runs like this: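 JNK3 came from HepG2 lysates pre-activated with IL-1beta and TNF-alpha and phosphorylated biotinylated GST-cJun (1-79) at 10 uM ATP, pH 7.6, room temperature. Compounds were titrated. AlphaScreen signal used anti-phospho-cJun (Ser73) antibody.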

In assay [9] the target is 3',5'-cyclic-AMP phosphodiesterase 4B (Homo sapiens) (UniProt Q07343). Nature of the assay: qHTS Assay for Inhibitors of PDE-IV (AID 607; active means well fitted activation curve with a large enough effect in the main read-out, with a control signal flat, not every such curve was filed as active; further: % of control where 0% means no effect). Particulars: HEK293 ACTOne CNG channel cells, membrane potential fluorescence; series mostly up to 22.9 µM. In short, it runs like this:
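ACTOne HEK293 cells carry a modified cAMP-gated CNG channel and express endogenous PDE4; plated 1000 cells/well, compounds up to 22.9 uM final. Membrane-potential dye fluorescence (ex 535/em 590) was read; parental cells received 10 uM forskolin + 100 uM RO 20-1724.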
For orientation: In qHTS, concentration-response curves come from the screen itself.

A short description of assay [10]: Confirmation and Secondary Assay for Modulators of Hemoglobin Beta Chain Splicing at IVS2 654 locus (AID 910).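 Further: per-well total GFP intensity by laser scanning cytometry after 2-day treatment; % of control where 0% means no effect.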 Particulars: HeLa EGFP-654 splicing reporter, GFP fluorescence, 48 h; series mostly up to 38.3 µM. In short, it runs like this:
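HeLa cells stably carrying EGFP interrupted by mutant beta-globin IVS2-654 intron (CMV-driven) were treated with compound for 2 days at 37C; corrected splicing was scored as total peak GFP intensity per well (488 nm excitation, 500-520 nm emission).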

A short description of assay [11]: Confirmation and Secondary Assay for Modulators of Hemoglobin Beta Chain Splicing at IVS2 705 locus (AID 930).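 Further: HeLa cells stably expressing the EGFP-705 splicing reporter; % of control where 0% means no effect.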 Particulars: HeLa EGFP-705 splicing reporter, GFP fluorescence, 48 h; series mostly up to 38.3 µM. In short, it runs like this: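 Restored EGFP fluorescence after 2-day compound exposure reports splicing correction in IVS2-705 EGFP reporter HeLa cells; positive control was 500 nM splice-blocking PNA oligo. Signal measured as well total peak GFP intensity (488 nm excitation).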

A short description of assay [12]: qHTS Assay for Lipid Storage Modulators (AID 1519; calls by dose curve). Particulars: Drosophila S3 cells, BODIPY lipid droplet/cell ratio, laser cytometry, cells loaded with oleic acid; for activity change, negative = inhibition: at 57.5 µM (top of the series). In short, it runs like this: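 Cells seeded at 5,000 per well were treated with compounds over a concentration series and loaded with oleic acid (400 uM, as added). Lipid droplet fluorescence (488 nm excitation, 500-530 nm channel) was read by laser-scanning cytometry and normalized to 20 uM Triacsin C.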

A short description of assay [13]: Primary qHTS for small molecule stabilizers of the endoplasmic reticulum resident proteome: Secreted ER Calcium Modulated Protein (SERCaMP) assay (AID 1508630). Further: on the % scale 0 is the no-effect control and ±100 the full control effect. Particulars: SH-SY5Y GLuc-SERCaMP (Gaussia luciferase released on ER calcium loss) secretion, thapsigargin, luminescence; series mostly up to 38.4 µM. In short, it runs like this: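 GLuc-SERCaMP-expressing SH-SY5Y cells, pretreated 16 h with compound, are challenged with thapsigargin to empty ER calcium stores; after 4 h, coelenterazine is added directly to the medium and luminescence is imaged.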

For assay [14], the target named is Cytochrome P450 3A4 (Homo sapiens) (UniProt P08684). The assay is described as follows: qHTS Assay for Inhibitors and Substrates of Cytochrome P450 3A4 (AID 884). Further: potency means the concentration at half of the fitted maximal effect; nearly all actives have a fitted effect of over 50% in size. Particulars: recombinant CYP3A4, Luciferin-PPXE luminescence; series mostly up to 57.1 µM. In short, it runs like this: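 20 nM human CYP3A4 with 25 uM Luciferin-PPXE (at KM) in 200 mM KPO4, preincubated 10 min with compound; NADPH regeneration started a 60 min RT reaction. Luciferin detected by luminescence, normalized to 57 uM ketoconazole as full inhibition.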

For assay [15] the target is unchanged. The assay is described as follows: qHTS Assay for Activators of Cytochrome P450 3A4 (AID 885). Further: nearly all actives have a fitted effect of over 65% in size. Particulars: recombinant CYP3A4, Luciferin-PPXE luminescence, 60 min; series mostly up to 57.1 µM. In short, it runs like this: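 20nM CYP3A4 + 25uM Luciferin-PPXE (=KM), 200mM KPO4; cpd 10 min RT; NADPH regen, 60 min RT; stop w/ detection buffer, 20 min; luminescence. Normalized to 57 uM ketoconazole.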

Assay [16] can be described thus: qHTS Assay for Identification of Small Molecule Agonists for Hypoxia Response Element Signaling Pathway (AID 914; active means well fitted activation curve with a large enough effect in the signal ratio, with a control signal flat, not every such curve was filed as active; the % refers to the signal ratio; further: % of control where 0% means no effect). Particulars: ME-180 (cervical carcinoma) HRE-bla reporter, beta-lactamase ratio, CoCl2, 17 h; activation: stronger effect = higher value. In short, it runs like this: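 AC50 values come from titration-series %Activity, taken as the 460/530nm ratio of CCF4 fluorescence (excitation 405nm). CellSensor HRE-bla ME-180 cells were treated 17 hours at 37 C with compound plus an EC50 level of CoCl2.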

Assay [17] concerns the target Ubiquitin carboxyl-terminal hydrolase 1 (Homo sapiens) (UniProt O94782). Nature of the assay: Inhibitors of USP1/UAF1: Pilot qHTS (AID 504865). Further: nearly all actives have a fitted effect of over 35% in size. Further: potency means the concentration at half of the fitted maximal effect. Particulars: purified USP1/UAF1, Ub-rhodamine cleavage fluorescence; series mostly up to 54.9 µM. In short, it runs like this: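 Kinetic fluorescence assay: 1nM USP1/UAF1, 15 min compound preincubation, then 150nM Ub-Rho; 480/540 nm.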

Assay [18] deals with Cytochrome P450 2C9 (Homo sapiens) (UniProt P11712). Nature of the assay: qHTS Assay for Inhibitors and Substrates of Cytochrome P450 2C9 (AID 883). Further: on the % scale 0 is the no-effect control and ±100 the full control effect; nearly all actives have a fitted effect of over 60% in size. Particulars: recombinant CYP2C9, luciferin-H luminescence, 60 min; series mostly up to 57.1 µM. In short, it runs like this:
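A luminogenic readout tracked human CYP2C9 (10nM) converting deoxyluciferin (100uM, at KM) in 25mM KPO4 during 60 min at 37C with regenerated NADPH. Values normalized to 57uM sulphaphenazole as complete inhibition.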

Assay [19] addresses Cytochrome P450 2C19 (Homo sapiens) (UniProt P33261). Nature of the assay: qHTS Assay for Inhibitors and Substrates of Cytochrome P450 2C19 (AID 899). Further: on the % scale 0 is the no-effect control and ±100 the full control effect; nearly all actives have a fitted effect of over 60% in size. Particulars: recombinant CYP2C19, luciferin-H EGE luminescence; series mostly up to 57.1 µM. In short, it runs like this: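 NADPH-dependent conversion of Luciferin-H EGE (10uM, at KM) by 5nM enzyme in 50mM KPO4, 60 min at 37C following 10 min compound preincubation. Stopped with luciferin detection buffer; luminescence read after 20 min.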

Where [20] appears, read: measured here: cell count channel max response.
Where [21] appears, read: measured here: lipid channel max response.

Inconclusive results are not listed. The source made the active and inactive calls. Unless noted, the call rests on the fitted dose curve; in most records, active means well fitted curve in the direction sought with a large enough effect; inconclusive means small, poorly fitted or top-dose-only effect, or another doubt; inactive means no such curve, though single readings can be large; an effect the other way counts as inactive or inconclusive. Some results are limits rather than exact numbers.

Ubiquitin carboxyl-terminal hydrolase 1 (Homo sapiens), sequence (O94782 whole entry, looked up): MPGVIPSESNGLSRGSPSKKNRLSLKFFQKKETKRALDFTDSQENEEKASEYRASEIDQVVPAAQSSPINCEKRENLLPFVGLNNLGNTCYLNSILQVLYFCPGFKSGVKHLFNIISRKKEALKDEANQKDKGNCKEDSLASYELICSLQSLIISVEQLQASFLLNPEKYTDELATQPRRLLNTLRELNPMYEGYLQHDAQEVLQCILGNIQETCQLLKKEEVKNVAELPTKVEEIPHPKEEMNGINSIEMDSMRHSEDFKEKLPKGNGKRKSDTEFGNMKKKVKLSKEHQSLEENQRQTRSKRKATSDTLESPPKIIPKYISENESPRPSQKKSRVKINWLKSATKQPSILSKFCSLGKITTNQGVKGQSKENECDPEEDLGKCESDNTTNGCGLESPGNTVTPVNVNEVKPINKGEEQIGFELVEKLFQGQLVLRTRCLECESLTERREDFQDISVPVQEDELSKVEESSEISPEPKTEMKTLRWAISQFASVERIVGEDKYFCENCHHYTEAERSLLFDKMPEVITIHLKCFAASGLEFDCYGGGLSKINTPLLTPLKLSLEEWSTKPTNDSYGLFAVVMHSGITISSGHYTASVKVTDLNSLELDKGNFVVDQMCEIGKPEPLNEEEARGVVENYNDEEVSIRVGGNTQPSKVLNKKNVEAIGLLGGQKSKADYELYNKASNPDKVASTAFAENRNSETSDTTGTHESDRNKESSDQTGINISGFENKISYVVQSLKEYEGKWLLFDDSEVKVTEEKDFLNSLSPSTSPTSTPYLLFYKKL
3',5'-cyclic-AMP phosphodiesterase 4B (Homo sapiens), sequence (Q07343 whole entry, looked up): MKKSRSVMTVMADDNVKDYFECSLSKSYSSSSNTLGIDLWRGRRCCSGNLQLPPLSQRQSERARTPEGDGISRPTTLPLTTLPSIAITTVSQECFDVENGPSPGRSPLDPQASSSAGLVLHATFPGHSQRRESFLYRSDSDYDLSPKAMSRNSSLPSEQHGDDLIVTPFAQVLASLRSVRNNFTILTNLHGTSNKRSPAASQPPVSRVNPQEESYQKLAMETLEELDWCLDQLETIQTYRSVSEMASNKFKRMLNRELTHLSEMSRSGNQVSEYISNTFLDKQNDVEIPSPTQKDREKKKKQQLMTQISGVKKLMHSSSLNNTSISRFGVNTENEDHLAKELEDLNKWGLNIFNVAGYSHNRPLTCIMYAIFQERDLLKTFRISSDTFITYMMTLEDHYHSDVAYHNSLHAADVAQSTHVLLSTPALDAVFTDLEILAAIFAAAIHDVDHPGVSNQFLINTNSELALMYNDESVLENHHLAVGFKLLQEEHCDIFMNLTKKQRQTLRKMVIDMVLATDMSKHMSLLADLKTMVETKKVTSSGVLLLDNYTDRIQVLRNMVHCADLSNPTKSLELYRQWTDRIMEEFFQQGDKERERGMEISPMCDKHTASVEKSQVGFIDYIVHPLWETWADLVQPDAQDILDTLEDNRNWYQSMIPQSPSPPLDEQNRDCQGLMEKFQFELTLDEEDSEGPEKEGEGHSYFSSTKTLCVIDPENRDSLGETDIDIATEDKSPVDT
Cytochrome P450 3A4 (Homo sapiens), sequence (P08684 whole entry, looked up): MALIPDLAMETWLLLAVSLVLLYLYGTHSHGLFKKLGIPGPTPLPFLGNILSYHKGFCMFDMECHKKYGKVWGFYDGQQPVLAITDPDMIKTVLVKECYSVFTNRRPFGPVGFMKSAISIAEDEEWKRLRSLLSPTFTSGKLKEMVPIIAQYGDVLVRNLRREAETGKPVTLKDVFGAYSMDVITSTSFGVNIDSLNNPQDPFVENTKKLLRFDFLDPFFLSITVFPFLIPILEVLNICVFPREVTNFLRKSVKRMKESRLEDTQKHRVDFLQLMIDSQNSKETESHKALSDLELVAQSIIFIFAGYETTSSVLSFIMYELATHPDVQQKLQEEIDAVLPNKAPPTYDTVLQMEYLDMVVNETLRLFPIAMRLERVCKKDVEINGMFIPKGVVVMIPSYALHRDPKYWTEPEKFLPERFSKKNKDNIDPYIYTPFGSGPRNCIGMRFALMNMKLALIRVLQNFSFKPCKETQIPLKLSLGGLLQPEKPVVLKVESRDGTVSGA
Lysosomal acid glucosylceramidase (Homo sapiens), sequence (P04062 whole entry, looked up): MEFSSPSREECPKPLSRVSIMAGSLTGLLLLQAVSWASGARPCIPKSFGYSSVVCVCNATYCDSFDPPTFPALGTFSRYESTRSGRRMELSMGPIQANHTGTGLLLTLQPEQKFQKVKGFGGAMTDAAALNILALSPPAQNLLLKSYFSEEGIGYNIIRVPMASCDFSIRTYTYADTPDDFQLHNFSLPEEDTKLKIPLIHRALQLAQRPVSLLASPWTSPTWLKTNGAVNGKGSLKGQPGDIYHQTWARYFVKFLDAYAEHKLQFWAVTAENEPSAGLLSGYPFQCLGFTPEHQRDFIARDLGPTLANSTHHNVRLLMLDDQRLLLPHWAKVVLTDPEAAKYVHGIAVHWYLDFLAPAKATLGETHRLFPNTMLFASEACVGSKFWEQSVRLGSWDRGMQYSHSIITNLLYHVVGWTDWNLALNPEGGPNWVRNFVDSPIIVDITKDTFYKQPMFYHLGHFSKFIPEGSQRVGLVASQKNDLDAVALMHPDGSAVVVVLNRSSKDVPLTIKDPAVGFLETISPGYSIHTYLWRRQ
Glucocorticoid receptor (Homo sapiens), sequence (P04150 whole entry, looked up): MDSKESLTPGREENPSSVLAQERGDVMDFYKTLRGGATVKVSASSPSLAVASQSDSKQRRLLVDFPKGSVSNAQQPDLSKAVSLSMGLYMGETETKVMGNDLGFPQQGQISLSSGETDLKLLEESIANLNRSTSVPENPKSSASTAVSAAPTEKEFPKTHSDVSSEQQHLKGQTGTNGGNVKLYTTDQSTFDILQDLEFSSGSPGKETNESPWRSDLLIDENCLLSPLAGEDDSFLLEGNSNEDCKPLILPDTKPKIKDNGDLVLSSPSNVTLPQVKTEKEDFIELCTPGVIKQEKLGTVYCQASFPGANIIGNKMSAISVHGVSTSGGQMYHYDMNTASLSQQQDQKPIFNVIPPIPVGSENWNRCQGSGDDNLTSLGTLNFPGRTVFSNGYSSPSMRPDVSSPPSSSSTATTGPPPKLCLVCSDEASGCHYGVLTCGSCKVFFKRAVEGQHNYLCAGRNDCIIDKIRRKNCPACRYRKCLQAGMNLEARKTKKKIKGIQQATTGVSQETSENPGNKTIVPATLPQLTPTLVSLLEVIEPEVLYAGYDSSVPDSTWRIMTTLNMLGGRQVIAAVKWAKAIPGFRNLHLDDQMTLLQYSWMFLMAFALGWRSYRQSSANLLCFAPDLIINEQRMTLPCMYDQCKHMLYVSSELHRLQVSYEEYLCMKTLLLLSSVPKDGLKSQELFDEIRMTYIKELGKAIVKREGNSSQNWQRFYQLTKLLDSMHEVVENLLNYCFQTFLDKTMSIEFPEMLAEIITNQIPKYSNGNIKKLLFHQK
Cytochrome P450 1A2 (Homo sapiens), sequence (P05177 whole entry, looked up): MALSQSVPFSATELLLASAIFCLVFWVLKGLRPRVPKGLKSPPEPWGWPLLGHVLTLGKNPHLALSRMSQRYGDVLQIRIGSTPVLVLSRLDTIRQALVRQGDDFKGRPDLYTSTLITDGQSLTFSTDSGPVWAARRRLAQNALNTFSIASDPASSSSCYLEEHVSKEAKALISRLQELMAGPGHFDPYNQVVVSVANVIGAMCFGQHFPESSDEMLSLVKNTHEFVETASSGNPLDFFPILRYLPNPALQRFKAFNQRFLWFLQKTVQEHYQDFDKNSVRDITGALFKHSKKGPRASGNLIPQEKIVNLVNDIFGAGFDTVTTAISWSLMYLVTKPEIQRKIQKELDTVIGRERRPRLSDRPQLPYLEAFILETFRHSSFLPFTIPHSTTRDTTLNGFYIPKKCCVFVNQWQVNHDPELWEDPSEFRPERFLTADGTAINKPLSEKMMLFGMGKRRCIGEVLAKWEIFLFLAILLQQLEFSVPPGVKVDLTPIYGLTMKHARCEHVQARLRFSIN
Cytochrome P450 2C9 (Homo sapiens), sequence (P11712 whole entry, looked up): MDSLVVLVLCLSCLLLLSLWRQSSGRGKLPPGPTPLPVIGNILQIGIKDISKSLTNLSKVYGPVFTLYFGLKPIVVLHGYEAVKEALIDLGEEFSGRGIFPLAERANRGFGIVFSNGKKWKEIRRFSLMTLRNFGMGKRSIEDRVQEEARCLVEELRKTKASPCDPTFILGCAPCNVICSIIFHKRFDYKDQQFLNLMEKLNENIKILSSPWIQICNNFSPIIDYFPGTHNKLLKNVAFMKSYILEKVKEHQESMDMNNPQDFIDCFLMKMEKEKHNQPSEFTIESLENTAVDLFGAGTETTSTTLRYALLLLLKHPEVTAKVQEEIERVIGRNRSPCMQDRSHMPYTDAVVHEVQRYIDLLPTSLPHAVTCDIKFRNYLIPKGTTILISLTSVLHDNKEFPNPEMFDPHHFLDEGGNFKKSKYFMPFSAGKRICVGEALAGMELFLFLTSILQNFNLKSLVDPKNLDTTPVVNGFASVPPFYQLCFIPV
Cytochrome P450 2C19 (Homo sapiens), sequence (P33261 whole entry, looked up): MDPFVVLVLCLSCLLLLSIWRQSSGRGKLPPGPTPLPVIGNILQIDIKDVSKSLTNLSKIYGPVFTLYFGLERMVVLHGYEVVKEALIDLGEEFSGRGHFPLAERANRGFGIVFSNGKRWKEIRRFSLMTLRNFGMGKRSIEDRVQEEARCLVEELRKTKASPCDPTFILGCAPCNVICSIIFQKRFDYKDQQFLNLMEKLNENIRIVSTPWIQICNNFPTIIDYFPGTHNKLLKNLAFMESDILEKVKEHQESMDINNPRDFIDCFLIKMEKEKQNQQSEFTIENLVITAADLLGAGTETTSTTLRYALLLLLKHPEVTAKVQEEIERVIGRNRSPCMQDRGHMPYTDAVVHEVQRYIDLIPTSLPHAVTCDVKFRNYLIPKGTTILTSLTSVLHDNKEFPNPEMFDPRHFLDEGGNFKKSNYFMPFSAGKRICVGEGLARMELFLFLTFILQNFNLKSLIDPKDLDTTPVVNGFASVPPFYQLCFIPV

Consider `Cc1cccc(CNc2ccnc(-c3ccoc3)n2)c1`, for which the Potency in assay [1] is > 11.4 µM (inactive); in assay [3], 2 µM (active); in assay [6] it was > 46 µM (inactive); in assay [7], > 46 µM (inactive). For the same compound, the figures for the activity change, negative = inhibition in [2], in assay [4] and in [12] were 0.94% (inactive), 0.371% (inactive) and 6.91% (inactive), respectively. For the same compound, in [5], the activity, negative = inhibition was 6.16% (inactive). The compound was classed as inactive in [8], in [10] and in assay [11]. The Potency result in assay [9] and in [13] was “inactive” in each case. Further, the max response was 1.7% in [12] (setting [20]) and 4.61% in assay [12] (setting [21]).

For `COc1ccc2[nH]cc(CCNc3cc(-c4ccccc4C(F)(F)F)ncn3)c2c1`, the Potency is > 11.4 µM (inactive) in assay [1]; 10 µM (active) in [3]; > 46 µM (inactive) in [6]; > 46 µM (inactive) in assay [7]; 5.01 µM (active) in assay [14]. Besides, the activity change, negative = inhibition in [2] was -26.7% (inactive); in assay [4] it was 14% (inactive); in [12], 6.48% (inactive). Also, the activity, negative = inhibition in [5] was 0.643% (inactive). The outcome in assay [8], in assay [10] and in assay [11] was inactive. Further, the Potency entry in [9], in [15] and in [13] was “inactive” each time. The max response in assay [12] (setting [20]) was -3.31%; in [12] (setting [21]), 0.275%.

Consider `Cc1cnc(CNc2ncncc2-c2ccc(C(=O)N(C)C)cc2)cn1`, for which the Potency was > 11.4 µM (inactive) in [1], 20 µM (active) in assay [3], > 46 µM (inactive) in assay [6] and > 46 µM (inactive) in [7]. Besides, the activity change, negative = inhibition was 5.94% (inactive) in assay [2], 2.85% (inactive) in [4] and 10.8% (inactive) in assay [12]. In assay [5], the activity, negative = inhibition was 9.42% (inactive). Moreover, the compound was classed as inactive in assay [8], in assay [10] and in assay [11]. Moreover, the Potency result in assay [15], in assay [17] and in assay [13] was “inactive” each time. In assay [16], the activation was 0.757% (inactive). Further, the max response in assay [12] (setting [20]) was 16%; in assay [12] (setting [21]), 28.5%.

In the case of `CN(C)c1nc(-c2ccoc2)nc2ccccc12`, the Potency in assay [1] was > 11.4 µM (inactive); in [3] it was 0.501 µM (active); in assay [6], > 46 µM (inactive); in assay [7], > 46 µM (inactive); in assay [17] it was 56.2 µM (active). Besides, the activity change, negative = inhibition in assay [2] is -8.03% (inactive); in assay [4], -9.32% (inactive); in assay [12], 8.68% (inactive). Further, the activity, negative = inhibition in assay [5] was 6.57% (inactive). Also, the result in [8], in assay [10] and in [11] was inactive. In addition, the Potency result in [15] and in assay [13] was “inactive” in each case. Also, the max response amounted to 8.73% in assay [12] (setting [20]) and 18.5% in assay [12] (setting [21]).

As for `CNc1ccnc(-c2c(C)noc2C)n1`, the Potency in [1] is > 11.4 µM (inactive); in assay [3], 1.26 µM (active); in assay [7], > 46 µM (inactive). For the same compound, the activity change, negative = inhibition is 2.46% (inactive) in [2], 1.59% (inactive) in [4], 41% [at 2.29 µM] (inactive) in [18] and 4.8% (inactive) in assay [12]. Besides, the activity, negative = inhibition in assay [5] is 12.4% (inactive). The result in [8], in assay [10] and in assay [11] was inactive. Also, the Potency result in assay [9], in assay [15], in assay [19], in assay [17] and in assay [13] was “inactive” throughout. Besides, in assay [16], the activation was 11.5% (inactive). The max response in [12] (setting [20]) is -12.7%; in assay [12] (setting [21]), -8.12%.

Turning to `CC(C)NC(=O)N1CC[C@@]2(CCCN(S(C)(=O)=O)C2)C1`, the Potency in [1] was > 11.4 µM (inactive); in assay [7], > 46 µM (inactive). Besides, the activity change, negative = inhibition was -5.61% (inactive) in assay [2], 0.961% (inactive) in assay [4] and 0.109% (inactive) in assay [12]. Besides, the Potency result in [3] and in assay [13] was “inactive” in each case. Besides, the activity, negative = inhibition in [5] is -2.56% (inactive). Besides, in [8], the compound was called inactive. The results for the max response in assay [12] (setting [20]) and in assay [12] (setting [21]) were 4.25% and 3.89%, respectively.
